The text below walks through data of PubChem BioAssay AID504652 (National Center for Advancing Translational Sciences (NCATS), 2011).

“And” between values parts separate entries of the source, which are not always exact repeats. Equal entries are not always repeated. Screen size: about 360,000 compounds; about 11,000 (3.1%) were called active. Rule as the data show it: active = activity change below about -30%; inactive = the rest. Many of the other results were omitted from the sample, so actives are more common in it than they were.
% is scaled to controls: 0 for no effect and ±100 for the full control effect.

In this assay the target is D(1A) dopamine receptor (Homo sapiens) (UniProt P21728). In words: Antagonist of Human D 1 Dopamine Receptor: qHTS. The conditions noted are these: HEK293 TREx D1 cells, calcium flux, dopamine EC80; at 10 µM; stronger effect = lower value. The method in brief: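 After overnight tetracycline induction at 30 C, force-coupled D1 HEK293 cells took up a no-wash calcium dye at room temperature. Compounds were added and monitored 180 s, and the response to EC80 dopamine was then recorded.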
D(1A) dopamine receptor (Homo sapiens), sequence (P21728 whole entry, looked up): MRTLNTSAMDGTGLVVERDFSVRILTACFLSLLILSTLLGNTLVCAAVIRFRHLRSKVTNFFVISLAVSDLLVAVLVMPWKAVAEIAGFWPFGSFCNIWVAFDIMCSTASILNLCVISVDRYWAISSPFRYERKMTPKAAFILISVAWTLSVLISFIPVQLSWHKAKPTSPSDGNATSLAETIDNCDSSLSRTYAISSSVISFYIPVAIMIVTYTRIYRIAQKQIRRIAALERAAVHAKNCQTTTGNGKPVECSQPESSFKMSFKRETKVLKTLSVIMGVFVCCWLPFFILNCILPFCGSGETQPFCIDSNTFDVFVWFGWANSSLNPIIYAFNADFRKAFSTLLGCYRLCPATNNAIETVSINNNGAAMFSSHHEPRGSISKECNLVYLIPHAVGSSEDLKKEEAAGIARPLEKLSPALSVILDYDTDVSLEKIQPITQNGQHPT
As for `COc1ccc(-c2noc(CCCC(=O)NC3CCCC3)n2)cc1OC`, the activity change, negative = inhibition was -31.9% (active).

Take `CCOC(=O)C1CCCN(S(=O)(=O)c2cc(-c3cc(C)no3)ccc2OC)C1` (stereo not drawn): the activity change, negative = inhibition is -12.1% (inactive).

Turning to `N/C(Cc1ccc([N+](=O)[O-])cc1)=N\OC(=O)C1CCCCC1`, the activity change, negative = inhibition is -11.7% (inactive).

Turning to `COC(=O)c1sccc1NC(=S)Nc1ccc(C)cc1`, the activity change, negative = inhibition was -32.4% (active).

In the case of `CN(C)[C@@H]1C(=O)C(C(N)=O)=C(O)[C@@]2(O)C(=O)C3=C(O)c4c(O)ccc(Cl)c4[C@@H](O)[C@H]3C[C@@H]12`, the activity change, negative = inhibition was -42.8% (active).

As to `O=C(C1CCC1)N1CCN(c2ccccc2)CC1`, the activity change, negative = inhibition was 6.47% (inactive).

Take `CCc1ccccc1NC(=O)c1ccc2c(c1)CCN2S(C)(=O)=O`: the activity change, negative = inhibition was 6.15% (inactive) and -13% (inactive).

Consider `CCc1ccccc1NC(=O)CSc1nnc(-c2ccncc2)o1`, for which the activity change, negative = inhibition was 7.4% (inactive).

As to `Cc1cc(C)cc(NC(=O)Cn2nc(N3CCN(c4ccccc4)CC3)ccc2=O)c1`, the activity change, negative = inhibition is 25.5% (inactive).

With `Cc1[nH]n(C)c(=O)c1N=Nc1ccc(S(C)(=O)=O)cc1`, the activity change, negative = inhibition was -33.8% (active).

For `Cc1ccc(-c2nn(CCC(=O)Nc3ccc(OC(F)(F)F)cc3)c(=O)c3ccccc23)cc1`, the activity change, negative = inhibition is -11% (inactive).

On to `COC(=O)c1ccc(NC(=O)C(C)N2C(=O)c3ccccc3C2=O)cc1` (stereo not drawn), for which the activity change, negative = inhibition is -2.2% (inactive).

For `COc1cc(C(=S)N2CCOCC2)cc(OC)c1OC(=O)c1ccc([N+](=O)[O-])cc1[N+](=O)[O-]`, the activity change, negative = inhibition was -16.4% (inactive).

On to `CC(=O)N1CCCc2cc(S(=O)(=O)N3CCC(C(=O)NCc4ccc(C)cc4)CC3)ccc21`, for which the activity change, negative = inhibition was 12.1% (inactive).

Regarding `COCCNC(=O)c1ccc2c(c1)N(Cc1cccc(Cl)c1)C(=O)c1ccccc1S2(=O)=O`, the activity change, negative = inhibition is 5.66% (inactive).

For the compound `CNC(=O)c1[nH]cnc1C(=O)N[C@@H](CC(C)C)C(=O)OC(C)(C)C`, the activity change, negative = inhibition is -1.57% (inactive).

As to `CN(C(=O)COc1ncnc2c1cnn2-c1ccccc1)C1CCCCC1`, the activity change, negative = inhibition is 2.82% (inactive).

As to `Cc1ccc(CNS(=O)(=O)c2ccc(-c3cc(C(F)(F)F)on3)s2)cc1`, the activity change, negative = inhibition was 0.708% (inactive).

As to `CCCN1C(=O)C(O)(CC(=O)c2ccc(CC)cc2)c2cc(Br)ccc21` (stereo not drawn), the activity change, negative = inhibition is -2.04% (inactive).

In the case of `CCOc1ccc(C(O)Cn2c(=N)n(CCN3CCCCC3)c3ccccc32)cc1` (stereo not drawn), the activity change, negative = inhibition was 3.59% (inactive).

In the case of `O=C(Cn1cnc2c(cnn2-c2ccccc2)c1=O)NCc1ccccc1`, the activity change, negative = inhibition was 5.27% (inactive).

For the compound `CCn1nc(C)c(NC(=O)/C=C/c2ccc(OC)c(COc3ccc(Br)cc3)c2)c1C`, the activity change, negative = inhibition was -39.8% (active).

As to `CCc1ccccc1NC(=O)Cn1c(=O)n(CC2CCC(C(=O)NCCc3ccccc3)CC2)c(=O)c2ccccc21` (stereo not drawn), the activity change, negative = inhibition was 9.85% (inactive).

On to `Fc1ccc(Cn2nnnc2C(c2cccs2)N2CCCCCC2)cc1` (stereo not drawn), for which the activity change, negative = inhibition was -36.7% (active).

As to `COc1ccccc1-n1c(C)nc2cc(C(=O)NCc3ccc4c(c3)OCO4)ccc21`, the activity change, negative = inhibition is -36.2% (active).

As for `Cc1oc(C)c2c(=O)cc(-c3ccc4c(c3)OCO4)cc(OC(=O)c3ccc(Cl)cc3)c12`, the activity change, negative = inhibition is -1.78% (inactive).

`O=C(CCCN1CCc2[nH]c3ccc(F)cc3c2C1)c1ccc(F)cc1`: the activity change, negative = inhibition was -73% (active).

As for `COc1ccc(-n2nc3c(c2NC(=O)Cc2cccc(C)c2)CS(=O)C3)cc1` (stereo not drawn), the activity change, negative = inhibition is -10.2% (inactive).

Consider `COc1ccc(CSc2nnnn2-c2ccc(O)cc2)cc1F`, for which the activity change, negative = inhibition was -36.7% (active).

In the case of `Cc1ccc(Cl)cc1N1CCN(S(=O)(=O)c2cc3[nH]c(=O)c(=O)[nH]c3cc2C)CC1`, the activity change, negative = inhibition is 1.65% (inactive).

Take `Cc1ccc(-n2nc(C)c(C(=O)O)c2-n2cccc2)cc1`: the activity change, negative = inhibition is -8.13% (inactive).

As for `Nc1cc(N)nc(SCC(=O)Nc2cccc(S(=O)(=O)N3CCCCC3)c2)n1`, the activity change, negative = inhibition was -7.32% (inactive).

As for `COc1ccc(Cl)cc1NC(=O)CCn1c(=O)c2cccn2c2ccccc21`, the activity change, negative = inhibition was -35% (active).

On to `O=C1C(C=NCC2CCCO2)=C(O)c2ccccc21` (stereo not drawn), for which the activity change, negative = inhibition was -0.787% (inactive).

Take `COc1ccccc1CN1CCC(CNC(=O)c2cnn(-c3ccccc3Cl)c2C2CCN(C(=O)OC(C)(C)C)CC2)CC1`: the activity change, negative = inhibition is -9.9% (inactive).

`Cc1ccccc1C(=O)N(Cc1ccc(N(C)C)cc1)CC1CCCO1` (stereo not drawn): the activity change, negative = inhibition is 12.9% (inactive).

`Cc1cc(C)cc(NC(=O)CSc2nc3nccnc3c(=O)n2CCc2c[nH]c3ccccc23)c1`: the activity change, negative = inhibition was 1.93% (inactive).

Take `COc1ccc(N2CCN(Cc3nc4c(c(=O)[nH]c(=O)n4C)n3Cc3ccc(Cl)cc3)CC2)cc1`: the activity change, negative = inhibition is -1.05% (inactive).

Consider `CCOC(=O)c1c(NC(=O)c2ccc(S(=O)(=O)N(C)CC3CCCO3)cc2)sc2c1CC(C)(C)NC2(C)C` (stereo not drawn), for which the activity change, negative = inhibition is -2.75% (inactive).

On to `COc1ccc(CNC(=O)C2CCN(S(=O)(=O)N3CCOCC3)CC2)cc1`, for which the activity change, negative = inhibition was -42.3% (active).

In the case of `COc1ccccc1N1CCN(C(=O)C2CCN(S(=O)(=O)c3c(C)noc3/C=C/c3ccc(C)cc3)CC2)CC1`, the activity change, negative = inhibition was 1.37% (inactive).

On to `COc1cccc(N2CCN(C(=O)CCCCCn3c(=O)[nH]c4ccccc4c3=O)CC2)c1`, for which the activity change, negative = inhibition was -11.8% (inactive).

Regarding `CC(C)Oc1ccc(CN2CCC(n3nccc3NC(=O)c3cccnc3)CC2)cc1`, the activity change, negative = inhibition is 8.77% (inactive).

Consider `Cc1c(C(=O)NCc2ccccc2Br)oc2ccc3c(c12)C(=O)CC(C)(C)O3`, for which the activity change, negative = inhibition is -29.9% (inactive).

In the case of `COCCCn1c(Cc2csc(Nc3cccc(Cl)c3)n2)nnc1SCC(=O)OC1CCCCC1`, the activity change, negative = inhibition was 12.9% (inactive).

Consider `CCN(CC(=O)Nc1ccc(S(=O)(=O)N2CCCC2)cc1)CC(=O)Nc1cccc(OC)c1`, for which the activity change, negative = inhibition was -18.1% (inactive).

Consider `CCn1cc(/C=C(\NC(=O)c2cc(OC)c(OC)c(OC)c2)C(=O)N2CCN(C)CC2)c2ccccc21`, for which the activity change, negative = inhibition was 3.95% (inactive).

`CCOc1ccc(Nc2nc3c(S(=O)(=O)c4cccc(Cl)c4)nnn3c3ccsc23)cc1`: the activity change, negative = inhibition was -38.1% (active).

Turning to `CN(C)CC/C=C1\c2ccccc2CSc2ccccc21`, the activity change, negative = inhibition was -62.1% (active).

Turning to `O=C(CSc1ncn[nH]1)Nc1nsc(-c2ccccc2)n1`, the activity change, negative = inhibition was 1.31% (inactive).

As for `O=C(CCN1CCN(c2ccccc2)CC1)NNC(=S)Nc1ccccc1`, the activity change, negative = inhibition was -7.38% (inactive).

Regarding `COc1cccc(CNCCSc2nnnn2C)c1OCc1ccccc1Cl`, the activity change, negative = inhibition was -5.2% (inactive).

Take `COc1ccc(C(=O)N(Cc2ccccc2)c2ccc(C)cc2)cc1S(=O)(=O)N1CCOCC1`: the activity change, negative = inhibition is 8.42% (inactive).

On to `COc1ccc(N2CCN(S(=O)(=O)CCNC(=O)C(c3ccccc3)c3ccccc3)CC2)cc1`, for which the activity change, negative = inhibition was -1.95% (inactive).

Consider `Clc1cccc(Cl)c1OCCOCCNCc1ccccc1`, for which the activity change, negative = inhibition was -39.7% (active).

Consider `Cc1ccc(C)c(N2CCN(C(=O)CCc3c(C)nc4c(c3C)c(=O)n(C)c(=O)n4C)CC2)c1`, for which the activity change, negative = inhibition is 7.99% (inactive).

Regarding `CCC(=O)N1CCc2cc(S(=O)(=O)NCCC(=O)Nc3cccc(C)c3C)ccc21`, the activity change, negative = inhibition is -2.16% (inactive).

Consider `Cc1ccc(S(=O)(=O)n2nc(C)c(S(=O)(=O)N3CCCCCC3)c2C)cc1`, for which the activity change, negative = inhibition was 17.9% (inactive).

For `CCc1ccc(Nc2nn3c(=O)c4cc5c(cc4nc3s2)OCO5)cc1`, the activity change, negative = inhibition is 7.15% (inactive).

Take `CSc1ccc(CCNC(=O)C2CCN(c3nnc(-n4cccc4)s3)CC2)cc1`: the activity change, negative = inhibition was 11.1% (inactive).

`COC(=O)CC1=NN(c2ccccc2)C(=O)C1`: the activity change, negative = inhibition is -33.1% (active).

With `CC(C)(C)N(Cc1ccccc1)C(=O)c1ccncc1`, the activity change, negative = inhibition was 1.43% (inactive).

For the compound `CCOC(=O)CSc1nnc(CNc2nc(-c3ccccc3)cs2)n1C`, the activity change, negative = inhibition is -37.1% (active).

As to `O=C(NCCc1ccccc1)c1cnc2sc(N3CCCC3)nn2c1=O`, the activity change, negative = inhibition was 8.92% (inactive).

Regarding `CCn1c2ccccc2c2nnc(SCC(=O)O)nc21`, the activity change, negative = inhibition was 6.1% (inactive).

Turning to `COc1ccc(N2CCN(CCNC(=O)c3nnc(Cc4c(F)cccc4Cl)o3)CC2)cc1`, the activity change, negative = inhibition was 5.46% (inactive).

`CCCNc1ncnc2c1c(-c1ccccc1)cn2-c1ccc(OCC)cc1`: the activity change, negative = inhibition was 36.7% (inactive).

In the case of `O=C(c1ccc(-c2ccccc2)cc1)C1CCCN(C(=O)c2cncs2)C1` (stereo not drawn), the activity change, negative = inhibition was -2.69% (inactive).

Turning to `O=C(O)C1C2C=CC(C2)C1C(=O)N1CCN(CCO)CC1` (stereo not drawn), the activity change, negative = inhibition was -46.7% (active).

For the compound `COc1ccccc1NC(=O)c1oc2ccccc2c1NC(=O)C(C)C`, the activity change, negative = inhibition was -5.69% (inactive).

Regarding `CC(C)(C)n1nc2c(c1NC(=O)c1cc3ccccc3o1)CSC2`, the activity change, negative = inhibition is 6.7% (inactive).

As to `Cc1ccc(NS(=O)(=O)c2ccc(C(C)(C)C)cc2)cn1`, the activity change, negative = inhibition was -7.23% (inactive).

Regarding `Cc1cc(Cl)ccc1OCCCC(=O)Nc1cccc(-n2cnnn2)c1`, the activity change, negative = inhibition was -32.2% (active).

On to `COc1ccc(-c2cn3c(n2)sc2cc(C(=O)Nc4ccccc4F)ccc23)cc1`, for which the activity change, negative = inhibition was -2.21% (inactive).

As for `COc1ccc(C(F)(F)F)cc1NC(=O)c1sc2nc(-c3cccs3)ccc2c1N`, the activity change, negative = inhibition is -1.54% (inactive).

For the compound `CC(=O)Oc1cccc(N2C(=O)CC(Nc3ccc(N4CCOCC4)cc3)C2=O)c1` (stereo not drawn), the activity change, negative = inhibition is 9.21% (inactive).

For `CN(C)S(=O)(=O)c1cccc(NC(=O)Cc2ccsc2)c1`, the activity change, negative = inhibition was -5.36% (inactive).

Consider `COc1ccc(NC(=O)C2CCN(S(=O)(=O)c3ccc4[nH]c(=O)oc4c3)CC2)c(OC)c1`, for which the activity change, negative = inhibition is 1.07% (inactive).

For the compound `CCOc1ccc(N(Cc2ccccc2)C(=O)c2nc(S(C)(=O)=O)ncc2Cl)cc1`, the activity change, negative = inhibition is -4.67% (inactive).

Take `CCN(Cc1ccccc1)Cc1c(O)ccc2c(=O)c(-c3ccc(Cl)cc3Cl)coc12`: the activity change, negative = inhibition was -1.12% (inactive).

With `COc1ccc(CS(=O)/C(Cl)=C(/Cl)C(=O)Nc2ccc(OC)nc2)cc1` (stereo not drawn), the activity change, negative = inhibition is -16.1% (inactive).

Consider `CCC(C)NC(=O)c1ccc(N2CCC3(CC2)OCCO3)c([N+](=O)[O-])c1` (stereo not drawn), for which the activity change, negative = inhibition is -7.67% (inactive).

With `COc1ccc(CCNS(=O)(=O)c2cc(-c3cc(C)no3)ccc2C)cc1OC`, the activity change, negative = inhibition is 9.26% (inactive).

For `O=C(Cn1c(=O)n(Cc2cccs2)c(=O)c2cccnc21)Nc1ccc(F)cc1`, the activity change, negative = inhibition is 2.03% (inactive).

As for `COc1ccc(CCNC(=O)CCc2c(C)nc3c(c(C)nn3-c3ccc(C)c(C)c3)c2C)c(OC)c1OC`, the activity change, negative = inhibition was -6.08% (inactive).

With `CCc1nc2onc(C)c2c(=O)n1CC(=O)O`, the activity change, negative = inhibition is 10.4% (inactive).

`Cc1cccc(CNS(=O)(=O)c2ccc(-c3cnc(C4CC4)o3)cc2)c1`: the activity change, negative = inhibition was -9.2% (inactive) and -2.23% (inactive).

Regarding `Cc1oc(C)c(C(=O)NCCCC(=O)O)c1C(=O)NCCCC(=O)O`, the activity change, negative = inhibition is 1.94% (inactive).
